High-throughput results deposited in PubChem by National Center for Advancing Translational Sciences (NCATS).
Only some compounds are listed: those with a hit (about 6.9% of all), similar ones and a draw of the others.
PLK1 PBD block – PLK1 (human) polo-box domain binding inhibition. Plk1 PBD binding of FITC phosphopeptide, fluorescence polarization. AID 720504. P53350. Potency, µM, inactives show max response, negative = inhibition, most hits filed as inhibitors. 360,000 compounds, 2.8% hits; also: series mostly up to about 57 µM; % is scaled to controls: 0 for no effect and ±100 for the full control effect; nearly all actives have a fitted effect of over 65% in size
BAZ2B block – blocks human BAZ2B. AlphaScreen BAZ2B-H3K14Ac peptide displacement. Potency, µM (titrated, usually from 114 µM), for inactives: at the highest dose activity change, negative = inhibition, usual class: inhibitors. 360,000 compounds, 4.4% hits. AID 504333; also: % is scaled to controls: 0 for no effect and ±100 for the full control effect; nearly all actives have a fitted effect of over 60% in size
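In this displacement format the biotinylated H3(5-23) peptide acetylated at Lys14 serves as ligand at 50 nM, with BAZ2B at 50 nM in PBS pH 7.4 containing 0.01% Tween-20. Donor and acceptor beads are 10 ug/mL final.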
L3MBTL1 inh – inhibitors of human L3MBTL1; Potency, µM (top dose mostly 57.1 µM), inactives show at the top dose activity, negative = inhibition, actives largely listed as inhibitors; 230,000 compounds, 0.66% hits; Q9Y468; AlphaScreen L3MBTL1–H3K9me1 peptide binding; also: % is scaled to controls: 0 for no effect and ±100 for the full control effect; nearly all actives have a fitted effect of over 60% in size
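First, the protein-peptide complex forms for 30 min at room temperature (L3MBTL1 50 nM, biotinylated H3K9me1 peptide 75 nM). Next, compounds are pin-transferred and incubated 30 min. Finally, AlphaScreen beads are added and read after 30 min.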
HP1b chromo inh – HP1-beta chromodomain-methylated histone interaction inhibition; AlphaScreen HP1-beta / biotin-H3K9me3 peptide binding; Potency, µM (doses to about 114 µM), inactives show at the top dose activity change, negative = inhibition, actives largely listed as inhibitors; 390,000 compounds, 0.56% hits; also: nearly all actives have a fitted effect of over 70% in size
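HP1-beta protein (50 nM final) preincubated 30 min at room temperature with biotinylated H3(1-18)K9me3 peptide (50 nM) in PBS pH 7.4, 0.01% Tween-20, then compound added for 30 min. AlphaScreen streptavidin donor/nickel chelate acceptor beads (10 ug/mL final), 30 min dark, luminescence read.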
JMJD2A Tudor inh – blocks the human JMJD2A Tudor domain | AlphaScreen JMJD2A-Tudor / H3K4me3 peptide binding | Potency, µM (series often up to 114 µM), for the others: top-dose activity change, negative = inhibition, hits mostly inhibitors | 390,000 compounds, 4.4% hits | AID 504339; also: % is scaled to controls: 0 for no effect and ±100 for the full control effect; nearly all actives have a fitted effect of over 50% in size
VDR inh – inhibitors of human vitamin D receptor; Potency, µM, for inactives: max response, negative = inhibition, actives largely listed as inhibitors; 400,000 compounds, 0.93% hits; P11473; VDR-SRC2-3 peptide fluorescence polarization, 2 h; also: % is scaled to controls: 0 for no effect and ±100 for the full control effect
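Compounds are added to VDR with labelled SRC2-3 coactivator peptide and held 2 h at room temperature. Inhibition of the VDR–peptide interaction is then read as a change in fluorescence polarization.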
Active calls of the source: *; ? = inconclusive; . = no result given; [ ] = another dose, or the depositor's remark. Calls follow the shape of the dose curve; as a rule, active = well fitted curve in the direction sought with a large enough effect; inconclusive = small, poorly fitted or top-dose-only effect, or another doubt; inactive = no such curve, though single readings can be large; an effect the other way counts as inactive or inconclusive. Potency is read from the fitted curve at half-maximal effect.

SMILES | PLK1 PBD block | BAZ2B block | L3MBTL1 inh | HP1b chromo inh | JMJD2A Tudor inh | VDR inh
CC(=O)Nc1ccccc1-c1nc2ccccc2n(CC(=O)Nc2ccc(C)c(Cl)c2)c1=O | . | 0% | . | 33% | 1% | 12%
O=C(Nc1ccc2c(c1)OCCO2)C1c2ccccc2OCC(=O)N1Cc1cccnc1 (stereo not drawn) | -4% | . | . | . | . | .
Cc1ccc(-c2c(C)n3c4c(=O)n(C)c(=O)n(C)c4nc3n2CCCO)cc1 | . | ? | . | 7% | -33% | 0%
Cc1cccc(-c2noc(CNC(=O)c3ccccc3Br)n2)c1 | . | -2% | . | 34% | -12% | 22%
COc1ccccc1NC(=S)NCCc1c[nH]c2ccccc12 | 3.4µM* | 45µM* | -14% | 8.9µM* | ? | -17%
O=C(Nc1nc(-c2ccccc2)cs1)c1ccccc1NS(=O)(=O)c1ccc(F)cc1 | 27µM* | ? | 0% | 8% | ? | -11%
Cc1nn(C)c2c1c(C(F)(F)F)cc(=O)n2C(C)C(=O)N1CCN(c2ccccc2)CC1 (stereo not drawn) | . | -12% | . | 54% | -29% | 27%
CC1=C(C(=O)Nc2ccc(C)cc2C)C(c2ccccc2[N+](=O)[O-])n2ncc(C(=O)Nc3ccccc3)c2N1 (stereo not drawn) | . | -13%[57.1 µM] | . | -5% | ? | -2%
CCOC(=O)c1ccc([N+](=O)[O-])c(CS(=O)(=O)c2ccc(Cl)cc2)c1 | 1% | ? | . | ? | ? | 10%
c1ccc(SCc2nc3ccccc3[nH]2)nc1 | -10% | 1% | 1% | 43% | -4% | 17%
CCC/C=C/c1ccc(CN2C(CC(C)C)C(=O)N(Cc3cn(Cc4ccco4)nn3)CCS2(=O)=O)cc1 (stereo not drawn) | -7% | . | . | . | . | .
Cc1cc(C)c2sc(N(CCCN(C)C)C(=O)c3ccc(S(=O)(=O)N4CCCc5ccccc54)cc3)nc2c1 | -5% | 11µM* | -17% | -7% | 40µM* | -6%
Cc1cc(=O)nc2c3ccccc3n(CC(=O)NCCCN3CCCC3=O)n12 | -24% | -9% | . | 42% | -8% | -20%
COc1ccc(-c2nc(CSCC(=O)N3CCN(c4ccc(OC)cc4)CC3)c(C)o2)cc1 | . | 35µM* | . | -19% | ? | -7%
COc1cc(Cl)c(C)cc1NC(=O)c1cnc2c(-c3cccc(C)c3)c(C)nn2c1C | . | -5% | . | 22% | -8% | -2%
NNC(=O)CN1C(c2cccc(Cl)c2)=Nc2ccc(Br)cc2C1c1ccccc1 (stereo not drawn) | -14% | -9% | -7% | 30% | -10%[57.1 µM] | 10%
COc1ccc(-c2c(C)c3ccc(O)c(CN4CCCC(C)C4)c3oc2=O)cc1OC (stereo not drawn) | . | ? | . | 23%[57 µM] | 5% | 16%
O=C(OCn1ncc(Cl)c(Cl)c1=O)c1ccc(C(F)(F)F)cc1 | -21% | -10% | 10% | 11% | -11% | 20µM*
Fc1ccc(CNCCCSc2nnnn2-c2ccccc2)cc1 | . | -10% | . | 36% | -7% | 18%
Cc1cccc(Cn2cc3c(=O)n(CC(=O)Nc4ccc(C)c(F)c4)nc-3c3cc(F)ccc32)c1 | . | -3% | . | 24% | 3% | 9%
CCOC(=O)c1nc(Nc2ccc(Nc3ccccc3)cc2)c2ccccc2n1 | 5% | 16µM* | . | ? | 28µM* | -16%
CSc1ccc(/C=N/NC(=O)c2ccc(C)c(C)c2)cc1 | 3% | 50µM* | -13% | 18% | ? | -10%
CC(C)C(C(=O)Nc1nccs1)N1C(=O)c2ccccc2C1=O (stereo not drawn) | 21µM* | -22% | 4% | -21% | -29% | -5%
CC1(C)CC(=O)C=C(NCCN2CCN(C(=S)NC3CCCCC3)CC2)C1 | -1% | -1% | 6% | 28% | -8% | 0%
CCC(/C=C1\Sc2ccc(OC)cc2N1CC)=C\c1sc2ccc(OC)cc2[n+]1CCCS(=O)(=O)[O-] | ? | 22µM* | . | -21% | ? | ?
SMILES | PLK1 PBD block | BAZ2B block | L3MBTL1 inh | HP1b chromo inh | JMJD2A Tudor inh | VDR inh
Cc1c(Cl)c(-c2n[nH]c(=S)n2-c2ccc(F)cc2)nn1C | -1% | -5% | -3% | 27% | 45µM* | 10%
S=c1[nH]nc(C2CCCCC2)n1/N=C/c1c(Cl)cccc1Cl | 30µM* | -29% | . | 17% | -10% | -4%
Cn1cnc([N+](=O)[O-])c1S(=O)(=O)Nc1ccccc1 | -6% | . | . | 6%[57 µM] | -17% | -24%
CCOC(=O)C1CCCN(C(=O)CCNS(=O)(=O)c2ccc(Br)cc2)C1 (stereo not drawn) | -5% | -5% | 3% | 56% | -13% | -15%
FC(F)C(F)(F)Oc1cccc(-c2n[nH]c(=S)n2Cc2ccccc2)c1 | -16% | -4% | -10% | -14% | -35% | -5%
O=C(Cc1cccs1)N=Nc1c(O)[nH]c2ccccc12 | 0% | -31% | . | 21% | -15% | 5%
COc1cccc(-c2ccnc3c(-c4ccc(F)cc4)c(C)nn23)c1 | . | -5% | . | 54% | -9% | -12%
Cc1ccccc1CNC(=O)CCC(=O)N1CC2CCCN2c2ccccc21 (stereo not drawn) | . | ? | . | -11% | ? | -12%
CCNCc1nc2cc(OC)c(OC)cc2c(=O)[nH]1 | -8% | 50µM* | . | 33% | -13% | -2%
COC(=O)C(CSCc1ccccc1)NC(=O)CSc1nc(C)cc(=O)[nH]1 (stereo not drawn) | 27µM* | 3% | . | -2% | 50µM* | 15%
CC(=O)Nc1ccc(S(=O)(=O)N2CCN(CC3CC4C=CC3C4)CC2)cc1 (stereo not drawn) | -24% | 35µM* | -23% | ? | 6.3µM* | 9%
O=C(O)c1ccc(Nc2nc(-c3cc4ccccc4oc3=O)cs2)cc1O | 24µM* | 28µM* | ? | 32µM* | 32µM* | -10%
Nc1nn2c(-c3ccccc3)cc(=O)[nH]c2c1N=Nc1ccc(Br)cc1 | ? | -37% | -2% | ? | 28µM* | -1%
Fc1ccc(-n2c(-c3cc(C4CC4)[nH]n3)n[nH]c2=S)cc1Cl | -29% | ? | . | 11% | 79µM* | -2%
CS(=O)(=O)n1nc(OC(=O)c2cc(Br)ccc2Cl)cc1N | 11µM* | -39% | 9% | 26% | -19% | ?
CCOC(=O)C(C)Sc1nc2c(c(=O)[nH]c(=O)n2C)n1Cc1ccc(Cl)cc1 (stereo not drawn) | 21µM* | -2% | 5% | -24% | -17% | 89µM*
O=C(NCc1cccnc1)c1ccc(Cl)c(S(=O)(=O)N2CCCCCC2)c1 | 27µM* | -9% | 1% | 5% | 25µM* | ?
CCOC(=O)CC1C(=O)NCCN1C(=S)NC(=O)c1ccccc1OC (stereo not drawn) | -8% | -1% | . | -12% | 28µM* | -1%
O=C(O)c1ccc(S(=O)(=O)/N=C2\C=C(Nc3ccccc3F)C(=O)c3ccccc32)cc1 | 30µM* | 22µM* | . | 40µM* | 40µM* | 32µM*
OCCN1CCN(C(=S)c2ccc(Cl)cc2)CC1 | 6.7µM* | 6% | 8% | ? | -26% | ?
O=C1C([N+](=O)[O-])=C(O)c2cccc3cccc1c23 | . | 45µM* | . | . | . | .
